PubChem BioAssay (Tox21)
Results filed as inconclusive are left out. Activity calls are given as the source filed them. Unless noted, calls come from the whole dose curve; as a rule, active = well fitted curve in the direction sought with a large enough effect in the repeat runs; inconclusive = weak or mixed curves; inactive = no such curve, though single readings can be large; an effect the other way counts as inactive or inconclusive.

Legend:
[1] = qHTS assay to identify small molecule antagonists of the peroxisome proliferator-activated receptor delta (PPARd) signaling pathway - cell viability counter screen (AID 743213); note: % is set by controls: 0 for no effect and ±100 for the full control effect; nearly all actives have a fitted effect of over 50% in size
In short: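 In this counter screen, HEK293H cells carrying a UAS-beta-lactamase reporter are co-treated with test compounds and 300 nM L165041 (final) for 17 h at 37 C; cell viability is quantified by CellTiter-Glo luminescence.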

[2] = qHTS assay to identify small molecule agonists of the farnesoid-X-receptor (FXR) signaling pathway - cell viability counter screen (AID 743218); note: % is set by controls: 0 for no effect and ±100 for the full control effect; nearly all actives have a fitted effect of over 45% in size
In short: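 FXR-UAS-bla HEK 293T cells, plated 5 h at 37 C, were exposed to compounds for 16 h at 37 C. CellTiter-Glo was then added to the same wells as the bla readout; luminescence read after 30 min at room temperature.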

[3] = qHTS assay to identify small molecule antagonists of the farnesoid-X-receptor (FXR) signaling pathway - cell viability counter screen (AID 743221; active = well fitted cell-killing curve with a large enough effect in the repeat runs, not every such curve was filed as active; note: nearly all actives have a fitted effect of over 50% in size; note: potency is the fitted concentration of half-maximal effect)
In short: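 In GeneBLAzer FXR-UAS-bla HEK 293T cells stimulated with 50 uM chenodeoxycholic acid (final), compounds acted for 16 h at 37 C. Viability was assessed afterwards by CellTiter-Glo luminescence.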

[4] = qHTS assay to identify small molecule agonists of the vitamin D receptor (VDR) signaling pathway - cell viability counter screen (AID 743224); note: series mostly up to about 63 µM; % is set by controls: 0 for no effect and ±100 for the full control effect; nearly all actives have a fitted effect of over 50% in size
In short: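 VDR-bla cells were preincubated 4 h at 37C/5% CO2, then exposed to compounds for 16 h. After the 2 h room-temperature bla FRET read, CellTiter-Glo was added to the same wells and luminescence read after 30 min.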

[5] = qHTS assay to identify small molecule agonists of the NFkB signaling pathway (AID 1159509; active = well fitted curve in the direction sought with a large enough effect in the signal ratio in the repeat runs, not every such curve was filed as active; the % refers to the signal ratio; note: series mostly up to about 61 µM; % is set by controls: 0 for no effect and ±100 for the full control effect)
In short: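 NFkB-bla ME-180 cells carry a beta-lactamase reporter under an NF-kB response element. They were plated overnight, then exposed to compounds for 5 h at 37 C. Read-out is LiveBLAzer FRET after 1.5 hr at room temperature (405 nm excitation; 460/530 nm emission).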

[6] = qHTS assay to identify small molecule agonists of the NFkB signaling pathway - cell viability counter screen (AID 1159515; calls by dose curve; note: series mostly up to about 61 µM; % is set by controls: 0 for no effect and ±100 for the full control effect; nearly all actives have a fitted effect of over 55% in size)
In short: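 NFkB-bla ME-180 cells, 2,000/well, were plated overnight at 37 C, 5% CO2, then exposed to compounds in DMSO for 5 hr. After the bla FRET read, CellTiter-Glo was added to the same wells; luminescence was read after 30 min at room temperature.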

[7] = qHTS assay to identify small molecule agonists of the endoplasmic reticulum stress response signaling pathway (AID 1159516; active = well fitted activation curve with a large enough effect in the signal ratio in the repeat runs, not every such curve was filed as active; the % refers to the signal ratio; note: % is set by controls: 0 for no effect and ±100 for the full control effect)
In short: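 CellSensor ESRE-bla HeLa cells, carrying a beta-lactamase reporter driven by the ER stress response element, were plated overnight and exposed to compounds for 5 hr at 37 C. Reporter activity was read as FRET substrate fluorescence after 2 hr at room temperature.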

[8] = qHTS assay to identify small molecule agonists of the endoplasmic reticulum stress response signaling pathway - cell viability counter screen (AID 1159517; calls by dose curve; note: series mostly up to about 61 µM; % is set by controls: 0 for no effect and ±100 for the full control effect; nearly all actives have a fitted effect of over 50% in size)
In short: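 HeLa cells carrying an ESRE-driven beta-lactamase reporter receive compound for 5 hr at 37 C. Cell viability is then gauged with CellTiter-Glo by luminescence, 30 min at room temperature.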

[9] = qHTS assay to identify small molecule antagonists of the retinoid-related orphan receptor gamma (ROR-gamma) signaling pathway - cell viability counter screen (AID 1159520); note: nearly all actives have a fitted effect of over 50% in size; note: potency is the fitted concentration of half-maximal effect
In short: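 Cytotoxicity was read from cellular ATP (CellTiter-Glo luminescence) after 16 hr at 37 C with 1 uM doxycycline induction. The inducer was added 2 hr after compound transfer to Tet-on ROR gamma CHO cells.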

[10] = biological target: Nuclear receptor ROR-gamma (Homo sapiens) (UniProt P51449); test: qHTS assay to identify small molecule antagonists of the retinoid-related orphan receptor gamma (ROR-gamma) signaling pathway (AID 1159521; note: nearly all actives have a fitted effect of over 50% in size; note: potency is the fitted concentration of half-maximal effect)
In short: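 CHO cells expressing RORγ under a TET-on promoter, luciferase under RORE control. Dox 1 uM final, 16 h; compounds added 2 h prior. Luminescence decrease measured.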

[11] = qHTS assay to identify small molecule agonists of the AP-1 signaling pathway - cell viability counter screen (AID 1159525; calls by dose curve; note: nearly all actives have a fitted effect of over 55% in size)
In short: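 Luminescent ATP readout (Cell Titer Glo, 30 min RT), normalised to DMSO and tetra n-octyl ammonium bromide controls. Cells were ME-180 AP-1-bla in 0.5% dialyzed FBS Opti-MEM, with a 5 h, 37 °C compound exposure.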

[12] = qHTS assay to identify small molecule agonists of the AP-1 signaling pathway (AID 1159526; calls by dose curve; note: % is set by controls: 0 for no effect and ±100 for the full control effect)
[13] = biological target: Peroxisome proliferator-activated receptor delta (Homo sapiens) (UniProt Q03181); test: qHTS assay to identify small molecule antagonists of the peroxisome proliferator-activated receptor delta (PPARd) signaling pathway (AID 743215; active = well fitted inhibition curve with a large enough effect in the signal ratio in the repeat runs, not every such curve was filed as active; the % refers to the signal ratio;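 note: cells stimulated with agonist L165041 at 300 nM final during compound exposure; series mostly up to about 62 µM; % is set by controls: 0 for no effect and ±100 for the full control effect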)
Sequence of Peroxisome proliferator-activated receptor delta (Homo sapiens) (Q03181 whole entry, looked up): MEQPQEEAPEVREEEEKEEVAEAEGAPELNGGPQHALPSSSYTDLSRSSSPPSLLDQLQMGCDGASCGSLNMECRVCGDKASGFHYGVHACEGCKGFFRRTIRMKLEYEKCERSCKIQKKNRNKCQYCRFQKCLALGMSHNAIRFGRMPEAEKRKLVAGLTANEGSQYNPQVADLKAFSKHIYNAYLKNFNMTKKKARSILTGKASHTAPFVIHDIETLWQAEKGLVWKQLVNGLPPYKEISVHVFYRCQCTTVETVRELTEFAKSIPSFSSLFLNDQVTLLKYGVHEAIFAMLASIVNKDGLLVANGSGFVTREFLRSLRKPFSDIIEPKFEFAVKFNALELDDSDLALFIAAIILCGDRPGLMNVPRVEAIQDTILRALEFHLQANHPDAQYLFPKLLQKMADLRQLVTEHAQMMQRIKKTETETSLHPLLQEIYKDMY
In short: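 PPARd UAS-bla HEK293H cells were pre-incubated 5 h at 37 C, then given test compounds in DMSO plus agonist L165041 (300 nM final). After 17 h at 37 C, beta-lactamase FRET substrate was added; fluorescence read after 2 h at room temperature.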

[14] = biological target: Vitamin D3 receptor (Homo sapiens) (UniProt P11473); test: qHTS assay to identify small molecule agonists of the vitamin D receptor (VDR) signaling pathway (AID 743222; calls by dose curve; note: % is set by controls: 0 for no effect and ±100 for the full control effect)
Sequence of Vitamin D3 receptor (Homo sapiens) (P11473 whole entry, looked up): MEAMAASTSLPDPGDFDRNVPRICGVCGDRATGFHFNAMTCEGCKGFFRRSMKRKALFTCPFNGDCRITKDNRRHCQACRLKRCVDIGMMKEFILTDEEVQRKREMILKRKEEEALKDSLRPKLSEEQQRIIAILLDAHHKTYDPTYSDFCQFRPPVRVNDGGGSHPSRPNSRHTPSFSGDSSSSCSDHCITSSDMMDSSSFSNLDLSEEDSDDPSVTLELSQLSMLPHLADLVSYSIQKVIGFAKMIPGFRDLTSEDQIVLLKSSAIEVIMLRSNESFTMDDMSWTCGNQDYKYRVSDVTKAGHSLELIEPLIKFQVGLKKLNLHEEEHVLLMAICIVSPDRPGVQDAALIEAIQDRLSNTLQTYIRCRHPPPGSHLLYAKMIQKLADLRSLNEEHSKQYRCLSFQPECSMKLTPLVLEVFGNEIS
In short: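 VDR-bla cells were plated 4 h at 37C/5% CO2, then exposed to compounds in DMSO for 16 h. After LiveBLAzer B/G FRET substrate addition and 2 h at room temperature, beta-lactamase reporter fluorescence was read.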

[15] = biological target: Vitamin D3 receptor (Homo sapiens) (UniProt P11473); test: qHTS assay to identify small molecule antagonists of the vitamin D receptor (VDR) signaling pathway (AID 743223; active = well fitted inhibition curve with a large enough effect in the signal ratio in the repeat runs, not every such curve was filed as active; the % refers to the signal ratio; note: % is set by controls: 0 for no effect and ±100 for the full control effect)
In short: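 Agonist 1alpha,25-dihydroxyvitamin D3 (3 nM in well) was added with each compound to VDR-bla cells preincubated 4 h. Cells stood 16 h at 37C, then FRET substrate 2 h at room temperature; fluorescence intensity recorded.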

[16] = qHTS assay to identify small molecule antagonists of the vitamin D receptor (VDR) signaling pathway - cell viability counter screen (AID 743225)
In short: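 Luminescent cell viability (CellTiter-Glo) in VDR-bla HEK 293T cells after 16 h compound exposure at 37C in the presence of 3 nM final 1-alpha,25-dihydroxy vitamin D3.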

CCn1nc(Cc2ccccc2)cc1C1CCN(C[C@H]2C[C@H](N(C)[C@@H](C(=O)O)C(C)C)C[C@@H]2c2cccc(F)c2)CC1
inactive: Potency [1] | Potency [2] | Potency [3] | outcome [4] | outcome [5] | outcome [6] | outcome [7] | outcome [8] | Potency [9] | Potency [10] | outcome [11] | Potency [12]

CC1=CC(=C(c2ccc(N)cc2)c2ccc(N)cc2)C=CC1=N
inactive: viability change, negative = cytotoxic [1] -32.9% [at 6.26 µM] | ratio activity, negative = inhibition [13] -10.9% [at 6.26 µM] | viability change, negative = cytotoxic [2] -22.2% [at 5.95 µM] | activation [14] -2.54% [at 6.01 µM] | activity change, negative = cytotoxicity [4] -18.2% [at 5.95 µM] | activation [5] 0.0131% [at 6.95 µM] | activity, negative = cytotoxic [6] 11% [at 6.95 µM] | activation [7] -5.36% [at 6.95 µM] | activity change, negative = cytotoxicity [8] -9.14% [at 6.95 µM] | activity, negative = cytotoxicity [9] -12.6% [at 8.39 µM] | activity change, negative = inhibition [10] -15.2% [at 8.39 µM] | viability change, negative = cytotoxic [11] 23.5% [at 6.97 µM] | activation [12] -9.58% [at 6.97 µM]

O=C(c1ccc(Cl)cc1)c1ccc(Cl)cc1
inactive: Potency [1] | outcome [13] | Potency [2] | Potency [3] | outcome [14] | outcome [15] | outcome [16] | outcome [5] | outcome [6] | outcome [7] | outcome [8] | Potency [9] | Potency [10] | outcome [11] | Potency [12]

CC(C)C[C@H](NC(=O)[C@H](Cc1ccccc1)NC(=O)c1cnccn1)B(O)O
active: Potency [3] 298 nM | Potency [9] 66.8 nM | Potency [10] 47.3 nM
inactive: outcome [16] | outcome [5] | outcome [6] | outcome [7] | outcome [8] | outcome [11] | Potency [12]
